Assay outcomes deposited in PubChem BioAssay by The Scripps Research Institute Molecular Screening Center.
TEAD-YAP block: TEAD-YAP interaction inhibition; HEK-TIYL cells, TEAD-Gal4/YAP UAS-luciferase luminescence; inhibition, % at 9.12 µM; 640,000 tested, 1.4% active; in the data active = inhibition above about 32%;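 note: 0% = median of test compound wells and 100% = reference inhibitor wells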
GPR151 activ: human GPR151 activation; Q8TDV0; PathHunter beta-arrestin GPR151 cells, luminescence; activation, % at 11.2 µM; 650,000 tested, 1% active; in the data active = activation above about 4.9%;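 note: 0% = median of compound wells and 100% = cells with positive control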
MITF inh: human MITF inhibition, primary screen | O75030 | AlphaScreen MITF homodimerization, bead proximity signal | inhibition, % at 2.6 µM | 650,000 tested, 0.91% active | AID 1259374; in the data active = inhibition above about 50%;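 note: 0% = vehicle wells with protein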
FBW7 act: activators of human E3 ligase FBW7. Q969H0. AlphaScreen FBW7–phospho-cyclin E peptide binding, activator screen. normalized activity (activation), % at 26.1 µM. 650,000 tested, 0.13% active. AID 1259310; in the data active = normalized activity above about 1.9%;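 note: purified mutant Fbw7 with reduced substrate affinity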
Target sequence (Q969H0 whole entry, looked up): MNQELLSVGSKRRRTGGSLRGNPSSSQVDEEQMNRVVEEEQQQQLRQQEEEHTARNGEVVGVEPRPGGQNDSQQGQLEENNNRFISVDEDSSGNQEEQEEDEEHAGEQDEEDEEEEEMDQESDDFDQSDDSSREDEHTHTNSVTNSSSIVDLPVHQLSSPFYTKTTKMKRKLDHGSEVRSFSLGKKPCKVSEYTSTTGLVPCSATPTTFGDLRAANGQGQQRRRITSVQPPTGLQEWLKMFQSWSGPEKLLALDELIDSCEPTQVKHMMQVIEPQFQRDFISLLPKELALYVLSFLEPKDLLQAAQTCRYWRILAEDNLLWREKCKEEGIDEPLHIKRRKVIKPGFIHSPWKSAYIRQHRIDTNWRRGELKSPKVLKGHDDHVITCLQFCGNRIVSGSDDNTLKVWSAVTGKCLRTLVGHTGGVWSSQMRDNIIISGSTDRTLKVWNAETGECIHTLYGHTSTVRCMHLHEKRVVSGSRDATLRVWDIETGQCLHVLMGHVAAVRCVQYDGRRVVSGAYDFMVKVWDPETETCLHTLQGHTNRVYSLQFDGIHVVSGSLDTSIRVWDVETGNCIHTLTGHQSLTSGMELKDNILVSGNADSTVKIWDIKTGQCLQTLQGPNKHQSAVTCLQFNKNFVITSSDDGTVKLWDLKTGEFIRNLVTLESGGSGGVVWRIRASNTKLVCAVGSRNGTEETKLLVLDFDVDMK
GPR151 confirm: confirmation of human GPR151 activators | activation, % at 11.2 µM | GPR151 PathHunter beta-arrestin cells, luminescence, 90 min; % of EA-reagent control over plate median | AID 1508609 | shares compounds with GPR151 activ | 6,700 tested, under 10 active;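 active = mean percent activation across replicates above the confirmation screen cutoff of 4.91%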
GPR119 counter: activates human GPR119 in a GPR151 counter-screen | shares compounds with GPR151 activ | GPR119 PathHunter beta-arrestin cells, luminescence, 90 min; 0 = compound-well median, 100 = enzyme-acceptor control | 6,700 tested, 0.3% active | activation, % at 11.2 µM;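 active = mean percent activation in the counterscreen above 29.09%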;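 note: counterscreen on off-target GPR119 to flag nonselective hits from the GPR151 activator screen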
Starred values were filed as active, the others as inactive; x = no result shown; ! = not confirmed by another sample. In the library only some 3.4% were active in any assay of this set; here they are far more common.

SMILES	TEAD-YAP block	GPR151 activ	MITF inh	FBW7 act	GPR151 confirm	GPR119 counter
Cc1ccc(C2=N/C(=C/c3ccc([N+](=O)[O-])cc3)C(=O)O2)cc1	2	7.9*	-7	0	0	-8
CCOc1ccccc1NC(=O)CN1CCN(c2nccn2-c2ccc(C)cc2)CC1	2	8.0*	12	-1	0	-19
CN(C)S(=O)(=O)c1ccc(C(=O)CSc2n[nH]c(N)n2)cc1	-31	9.6*	0	0	0	3
CC(C)(S)C(N)C(=O)O (stereo unspecified)	-9	5.1*!	1	0	0	-9
COc1ccc(O[C@H]2C=C[C@@H](c3ccccc3)O[C@@H]2CO/N=C2/[C@H]3CCn4c(=O)n(-c5ccccc5)c(=O)n4[C@H]3[C@H](O)[C@@H]3O[C@H]23)cc1	x	6.7*	1	0	0	-1
CNC(=O)c1cc(F)ccc1Nc1cc(Nc2ccc(N3CCCC3=O)cc2)ncc1C(F)(F)F	32	1	-7	0	x	x
COc1ccc(NC(=O)Nc2cccc([N+](=O)[O-])c2C)cc1OC	-7	0	1	0	x	x
O=C1CCCC2=C1C(c1cccnc1)n1c(nc3ccccc31)N2 (stereo unspecified)	-9	-2	24	0	x	x
O=S(=O)(c1cccs1)N1CCN(CCO)CC1	7	1	-2	0	x	x
COCCO[C@H]1[C@H](NC(=O)C(C)C)c2ccccc2C12CCN(C(=O)C1CCCC1)CC2	7	-1	-4	0	x	x
CCCOC(=O)C1=C(C)NC2=C(C(=O)CCC2)C1c1cc(Br)c(O)c(OCC)c1 (stereo unspecified)	-3	0	13	0	x	x
COc1cc(-c2ccc(NC(=O)C3CCCO3)c(OC)c2)ccc1NC(=O)C1CCCO1 (stereo unspecified)	-7	4	-4	0	x	x
Cc1nc(-n2cccc2)sc1C(=O)N1CCN(Cc2csc(-c3ccccc3)n2)CC1	30	-2	11	0	x	x
O=c1c2ccccc2cnn1CCOc1ccc(Cl)cc1	-40	4.9*	-4	0	0	-4
Cc1ccc(N(CC(O)CN2CCOCC2)S(=O)(=O)c2ccc([N+](=O)[O-])cc2)cc1 (stereo unspecified)	9	-1	5	0	x	x
Cc1ccc(C2=N/C(=C/c3cc(Br)cs3)C(=O)O2)cc1[N+](=O)[O-]	13	5.1*	7	0	0	5
COc1ccc(C2c3c(n(C)c(=O)n(C)c3=O)N=C3c4ccccc4C(=O)C32)c(OC)c1 (stereo unspecified)	-5	-1	-10	0	x	x
Cn1nccc1Nc1nc(C(=O)NCc2cccnc2)cs1	-3	5.3*	-2	0	-1	-13
COc1ccc(-n2c(O)c(C=NCc3ccc(F)cc3)c(=O)[nH]c2=O)cc1	5	7.1*	18	0	-1	-5
COc1ccc2oc(=O)c(C(=O)Nc3cccc(Cl)c3)cc2c1	-11	0	-2	0	x	x
CCC1=NN2C(=N)/C(=C/c3ccc(OCCOc4ccc(C(C)(C)C)cc4)c(OC)c3)C(=O)N=C2S1	1	-1	-6	0	x	x
COc1ccc(CC(=O)NNC(=O)CSc2nc(C)c(C)c(=O)[nH]2)cc1	5	6.3*	8	0	0	-6
Cc1cccc(-n2cc(-c3ccccc3)c3c(NCCc4ccccc4)ncnc32)c1	-5	6.0*	2	0	0	9
COc1ccccc1N1CCN(C(=O)COc2ccc(Br)c(C)c2)CC1	-3	0	11	0	x	x
CCN(c1ccccc1)S(=O)(=O)c1ccc(F)c(C(=O)Nc2ccc(OC)cc2)c1	5	8.7*	14	0	-2	-15
SMILES	TEAD-YAP block	GPR151 activ	MITF inh	FBW7 act	GPR151 confirm	GPR119 counter
Cc1ccc(S(=O)(=O)n2cc(-c3ccnc(N)c3)c3cc(Br)cnc32)cc1	x	7.6*	x	x	0	-2
O=C(NC1CC2CCCC(C1)N2CC(=O)N1CCCc2ccccc21)C1CCCCC1 (stereo unspecified)	7	8.7*	15	0	0	6
O=c1[nH]c(/C=C/c2ccsc2)c([N+](=O)[O-])c(=O)[nH]1	-3	-1	4	0	x	x
COc1ccc(Cc2nnc(SCC(=O)Nc3ccccc3OC)n2-n2cccc2)cc1	17	11*	3	0	-1	-18
CCOc1ccc(Cl)cc1S(=O)(=O)NC(C)c1ccccc1 (stereo unspecified)	-9	5.1*	-6	0	0	5
COC(=O)c1cccc(NC(=O)COc2cc(C)ccc2C(C)(C)C)c1	2	0	14	0	x	x
Cc1cc(C)c(S(=O)(=O)NC(N)=NCCc2c[nH]c3ccccc23)cc1C	6	-1	-6	0	x	x
Oc1ccc(/C=N/Nc2nnc3c(n2)[nH]c2ccccc23)cc1	-31	-1	23	0	x	x
COc1ccc(O)c(CN2CCCCC2)c1	-9	0	-4	0	x	x
CCCCCCCn1c(Cc2ccccc2)nc2ccccc21	-4	5.8*	-1	0	0	-1
CN(C)C(=O)CSc1ccc(-c2ccc3c(c2)OCCO3)nn1	-35	2	-1	0	x	x
COc1ccccc1OCCCC(=O)Nc1nnc(C2CCCCC2)s1	-1	5.2*	6	0	1	5
COCc1cc(C)nc2sc3c(=O)n(-c4ccc(C(C)=O)cc4)nnc3c12	-3	5.5*	0	0	0	5
O=C1NCC2=C1C(c1ccccc1O)Nc1ccccc1N2 (stereo unspecified)	-4	9.2*	5	0	0	9
CSc1nc(N)c2c(n1)NC1=C(C(=O)CC(C)(C)C1)C2c1ccncc1 (stereo unspecified)	-4	-1	12	0	x	x
O=C(Nc1ccc2oc(-c3ccccc3Cl)nc2c1)c1cc([N+](=O)[O-])ccc1Cl	26	2	4	0	x	x
Cc1ccc(-n2c(=S)sc3c(=O)n(-c4ccc(F)cc4)c(SCC#N)nc32)c(C)c1	2	6.3*	-11	0	1	7
Nc1cccc(-c2cncc(-c3ccc(O)cc3)n2)c1	3	1	-3	0	x	x
CCc1cccc(NC(=O)Cn2cccc2)c1	-7	7.6*	5	0	1	-7
COCCCNC(=S)N1CCCC(c2nc3ccc(C)cc3[nH]2)C1 (stereo unspecified)	-22	5.2*	-10	0	0	-2
CC(C)(C)NC(=O)NC(=O)COC(=O)Cc1ccc(Cl)c(Cl)c1	-1	7.2*	1	0	0	-2
CCCC1([C@@H](O)C/C=C/[C@H]2[C@H](O)CC(=O)[C@@H]2CCCCCCC(=O)O)CCC1	x	4	10	x	x	x
Fc1ccccc1-c1cccc2ccc(N3CCN(c4ncnc5nc[nH]c45)CC3)nc12	-7	6.3*	-6	0	0	12
CCOC(=O)c1c(C)oc2ccc(N(C(=O)c3ccc(C)cc3)S(=O)(=O)c3ccc(C)cc3)cc12	-7	5.0*	5	0	1	-3
O=C1C(=O)N(CCN2CCOCC2)C(c2cccs2)/C1=C(/O)c1ccc(F)cc1 (stereo unspecified)	-5	-1	5	0	x	x
N#Cc1cccc(NC(=O)Cc2ccccc2)c1	4	7.6*	18	0	0	-4
